# Like-named read-outs stand apart in the source and are kept apart here. The campaign covered roughly 13,000 compounds. About 3,200 (25%) showed an effect of 50% or more. The list shows a part of the results.
# Test system: P. falciparum stage V gametocytes
# Parameters: BacTiter-Glo ATP luminescence viability of purified stage V gametocytes in 384-well plates, per cent inhibition versus DMSO
# Conditions: 48 h, 5 µM, inhibitor
SMILES,% Inhibition,% Inhibition (% Inhibition)
CC1CN(c2cnn(C/C=C/c3ccc(NC(=O)c4ccc(Cl)cc4)cc3)c(=O)c2Cl)CC(C)N1 (stereo not shown) [TCMDC-132469],77.2%,
O=C(/C=C/c1ccc(Cl)c(Cl)c1)NCCCCCN1CCC(NC(=O)Nc2cccc(C(F)(F)F)c2)CC1 [TCMDC-135724],-61.55%,
S=C(NCCc1ccc(Cl)cc1)NC1CCC(CN2CCC(c3c[nH]c4ccccc34)CC2)CC1 (stereo not shown) [TCMDC-140183],,98.47%
Brc1cc(Br)c2c(c1)C(NCCCNC1CCNc3c(Br)cc(Br)cc31)CCN2 (stereo not drawn) [TCMDC-140067],-3.983%,
Cc1cc(N(C)C)nc(Nc2ccc(NC(=O)c3cccc(F)c3)cc2)n1 [TCMDC-124724],10.45%,
O=C(/C=C/c1ccc(C(F)(F)F)cc1)NCCCCCN1CCCN(C(=O)Nc2ccc(F)c(Cl)c2)CC1 [TCMDC-136107],77.99%,
O=C(Nc1cccc(OC2CCN(Cc3ccccc3)CC2)c1)Nc1cccc([N+](=O)[O-])c1 [TCMDC-139544],-4.381%,
CN(C)[C@@H]1C(=O)C(C(N)=O)=C(O)[C@@]2(O)C(=O)C3=C(O)c4c(O)ccc(C#Cc5ccccn5)c4C[C@H]3C[C@@H]12 [TCMDC-138642],7.454%,
Cn1nc(-c2ccc(S(=O)(=O)N3CCC(CCN4CCC(c5c[nH]c6ccccc56)CC4)CC3)s2)cc1C(F)(F)F [TCMDC-140168],106.2%,
N=C(N)c1ccc2nc(SCc3ccccc3)[nH]c2c1 [TCMDC-131872],24.07%,
O=C(Nc1ccc(Cn2ncc(N3CCCNCC3)c(Cl)c2=O)cc1)Nc1cccc(C(F)(F)F)c1 [TCMDC-141925],-42.22%,
COc1cccc(C=CC(=O)NC2CCC(CN3CCC(c4c[nH]c5ccccc45)CC3)CC2)c1OC (stereo not shown) [TCMDC-139902],78.88%,
O=C(NC(c1ccccc1)c1ccccc1)C(c1cc2ccccc2o1)N1CCN(C(c2ccccc2)c2ccccc2)CC1 (stereo not drawn) [TCMDC-141009],-31.77%,
CCN(CC)c1ccc(C(=O)Cn2ccc(=N)cc2)cc1 [TCMDC-139029],-2.203%,
O=C(NC1CCC(CN2CCC(c3c[nH]c4ccccc34)CC2)CC1)c1cc(-c2ccc(F)cc2F)ccc1O (stereo not drawn) [TCMDC-139894],-31.8%,
COc1ccc(C=C2SC(=N)N(c3ccccc3OC)C2=O)cc1 [TCMDC-124486],37.63%,
CCN(CC)C(C)(C)CN(Cc1ccc(-c2ccc(C(F)(F)F)cc2)cc1)C(=O)Cn1c(CCc2cccc(F)c2F)nc(=O)c2ccccc21 [TCMDC-141049],64.05%,
c1ccc(-c2cccnn2)cc1 [TCMDC-123929],-43.62%,
ON=C1CCc2cc(-c3nc(-c4cccc(OCCNCc5ccc(F)cc5)c4)[nH]c3-c3ccncc3)ccc21 [TCMDC-141188],20.84%,
O=S(=O)(NCCN1CCCC1)c1ccc(-c2ccc(CNCc3ccsc3)cc2)cc1 [TCMDC-132281],102.2%,
Fc1cccc(COc2ccc(Nc3ncnc4sc(C#Cc5ncc[nH]5)cc34)cc2Cl)c1 [TCMDC-135407],-1.353%,
O=C(/C=C/c1ccc(Cl)c(Cl)c1)N1CCC(NCc2c[nH]c3ccccc23)CC1 [TCMDC-134197],-0.4755%,

SMILES,% Inhibition,% Inhibition (% Inhibition)
CN1CCN(c2cccc(NC(=O)c3ccc(-c4ccc(C#N)cc4)cc3)c2)CC1 [TCMDC-138669],-26.05%,
S=C(NCCc1ccc(Cl)cc1)NC1CCC(CN2CCC(c3c[nH]c4ccccc34)CC2)CC1 (stereo not shown) [TCMDC-140201],,56.68%
Cl.Oc1ccccc1Nc1nc(NCc2ccco2)c2ccccc2n1 [TCMDC-124544],-81.25%,
Cc1cccc2c(CON3C(N)=NC(N)=NC3(C)C)cccc12 [TCMDC-131325],30.52%,
COc1cc(OCCCCCCON2C(N)=NC(N)=NC2(C)C)cc(OC)c1OC [TCMDC-131371],3.006%,
CN1CCN(c2ccnc3ccc(NC(=O)Nc4ccccc4Br)cc23)CC1 [TCMDC-139342],15.44%,
COc1ccc2nc(C)cc(Nc3ccc(Oc4ccc(Cl)c5ccccc45)c(Cl)c3)c2c1 [TCMDC-123856],5.816%,
COc1cc(Cc2cnc(N)nc2N)cc(OC(C)C)c1OC [TCMDC-137645],-10.21%,
O=C(/C=C/c1ccc(Cl)c(Cl)c1)N1CCC(CNCc2cccc3cc[nH]c23)CC1 [TCMDC-134168],-34.36%,
O=C(C=Cc1ccc(Cl)c(Cl)c1)NCCCCCN1CCCC(CCCNC(=O)c2ccc3c(c2)OCO3)C1 (stereo not shown) [TCMDC-139580],81.7%,
Cc1cc(-c2ccc(CNCCc3cccs3)cc2)ccc1S(=O)(=O)NCc1ccccc1 [TCMDC-132473],18.33%,
NC1CCN(Cc2cccc(-c3csc(-c4nc5ccccc5[nH]4)c3)c2)C1 (stereo not drawn) [TCMDC-133876],10.66%,
CCC(C)(C)c1ccc(N2C(N)=NC(N)=NC2(C)C)cc1 [TCMDC-137919],8.342%,
Oc1cc2c(cc1CN1CCN(Cc3cccs3)CC1)CCC2 [TCMDC-125012],1.025%,
CN(C)C(=O)O[C@@H]1CN[C@H](C#Cc2cc3ncnc(Nc4ccc5c(cnn5Cc5cccc(F)c5)c4)c3s2)C1 [TCMDC-135233],25.46%,
CN1CCC(c2csc3ccc(NC(=O)Nc4ccc(-c5ccncc5)c5ccccc45)cc23)CC1 [TCMDC-139229],21.21%,
Nc1ncc(-c2ccc(F)c(Cl)c2)c(N)n1 [TCMDC-137296],-16.29%,
COc1ccc2nccc([C@@H](O)CN3CCC(NCc4cc5c(cc4F)SCC(=O)N5)CC3)c2n1 [TCMDC-141432],52.03%,
CN(C)CCNCc1ccc(-c2ccc3c(Nc4ccc(F)cc4Cl)ccnc3c2)o1 [TCMDC-138449],71.06%,
CCn1cnc2c(N3CCCS3(=O)=O)cc(C(=O)N[C@@H](Cc3ccccc3)[C@H](O)CNC(C)(C)c3cccc(C(F)(F)F)c3)cc21 [TCMDC-135450],36.58%,
CCCN1CCN(c2cc(NCC)c3c4c(onc24)-c2ccccc2C3=O)CC1 [TCMDC-123898],-28.72%,

# — article PMC4552634, “A New Set of Chemical Starting Points with Plasmodium falciparum Transmission-Blocking Potential for Antimalarial Drug Discovery” (PLoS ONE, 2015)
